For one experiment, the target named is Albumin (Bos taurus) (UniProt P02769). Description: compounds binding labelled BSA control protein – biochemical, small-molecule microarray, Alexa647 label, 635/667 nm fluorescence, artefact control for SMM control protein annotation, profiling panel (AID 1118).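 Also: score merges 667 nm emission intensity and signal-to-noise per printed compound spot.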 The settings on record: BSA-A647 binding, fluorescence 635 nm, higher = more signal.
Experiment [1] in a line: probe aXIP binding to arrayed compounds – biochemical, NeuroSMM set, 635/667 nm fluorescence, primary screen (AID 1119).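 Also: probe is the protein aXip251-270 applied at 1 µg/mL to compound-printed slides; binding of probe to printed compounds measured as 667 nm fluorescence plus signal to noise.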 As to conditions: small-molecule microarray, higher = more signal, called active from +8 up or from −8 down.
Experiment [2] can be described thus: probe aNOTCH3 binding on compound microarray – biochemical, small-molecule microarray, 635/667 nm fluorescence, primary screen (AID 1120).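 Also: probe is a biotin-tagged antibody raised against NOTCH3 rather than NOTCH3 protein; score merges spot fluorescence near 667 nm with spot signal to noise.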 As to conditions: higher = more signal.
Experiment [3] in a line: probe aNOTCH2 binding on compound microarray – biochemical, small-molecule microarray, 635/667 nm fluorescence, primary screen (AID 1121).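 Also: score merges feature fluorescence read at 667 nm with its signal to noise.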 The settings on record: higher = more signal.
The target of experiment [4] is Carbonic anhydrase 2 (Homo sapiens) (UniProt P00918). Briefly: compounds binding carbonic anhydrase 2 – biochemical, small-molecule microarray, Alexa647-labelled CAII, profiling panel (AID 1122). As to conditions: CAII-A647 binding fluorescence, higher = more signal.
Experiment [5] can be described thus: COS7 lysate on small-molecule microarray, probe aHis, 635 nm (AID 1123).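 Also: z-score combines 667nm fluorescence intensity with signal-to-noise per printed compound spot.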 The settings on record: COS7 cell lysate, fluorescence, higher = more signal.
Experiment [6] is described as follows: probe aLAP1 signal on lysate-treated microarray – cell lysate, small-molecule microarray, COS7 lysate, primary screen (AID 1124).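 Also: lysate comes from COS7 cells expressing LAP1 and is applied at 0.3 µg/mL; score merges spot fluorescence near 667 nm with signal-to-noise over triplicate slides.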 As to conditions: probe aLAP1, fluorescence, higher = more signal.
The subject of the next experiment is Sam68 (KHDRBS1). Description: compounds binding KHDRBS1 protein – biochemical, small-molecule microarray, 635 nm fluorescence, primary screen (AID 1125).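 Also: score merges 667 nm channel intensity with signal to noise over triplicate slides.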 As to conditions: higher = more signal.
The subject of experiment [7] is Chordin-like protein 2 (CHRDL2). Description: compounds binding chordin-like 2 – biochemical, small-molecule microarray, 635 nm fluorescence, primary screen (AID 1126).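 Also: printed compound slides probed with Chrdl2 protein at 4 µg/mL for 1 h at 4 C; score merges 667 nm emission intensity with signal to noise over three replicate slides.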 As to conditions: fluorescence 635 nm, higher = more signal.
The target in experiment [8] is Concanavalin-A (Canavalia ensiformis) (UniProt P02866). Description: compounds binding concanavalin A lectin – biochemical, small-molecule microarray, Alexa647 label, 635 nm, artefact control for SMM control protein annotation, primary screen (AID 1127).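 Also: z combines 667 nm emission intensity with signal-to-noise across three replicate slides.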 The settings on record: ConA-A647 binding fluorescence, higher = more signal.

The source made the active and inactive calls.

We go through 13 compounds from PubChem BioAssay.

Chain of Albumin (Bos taurus) (P02769 whole entry, looked up): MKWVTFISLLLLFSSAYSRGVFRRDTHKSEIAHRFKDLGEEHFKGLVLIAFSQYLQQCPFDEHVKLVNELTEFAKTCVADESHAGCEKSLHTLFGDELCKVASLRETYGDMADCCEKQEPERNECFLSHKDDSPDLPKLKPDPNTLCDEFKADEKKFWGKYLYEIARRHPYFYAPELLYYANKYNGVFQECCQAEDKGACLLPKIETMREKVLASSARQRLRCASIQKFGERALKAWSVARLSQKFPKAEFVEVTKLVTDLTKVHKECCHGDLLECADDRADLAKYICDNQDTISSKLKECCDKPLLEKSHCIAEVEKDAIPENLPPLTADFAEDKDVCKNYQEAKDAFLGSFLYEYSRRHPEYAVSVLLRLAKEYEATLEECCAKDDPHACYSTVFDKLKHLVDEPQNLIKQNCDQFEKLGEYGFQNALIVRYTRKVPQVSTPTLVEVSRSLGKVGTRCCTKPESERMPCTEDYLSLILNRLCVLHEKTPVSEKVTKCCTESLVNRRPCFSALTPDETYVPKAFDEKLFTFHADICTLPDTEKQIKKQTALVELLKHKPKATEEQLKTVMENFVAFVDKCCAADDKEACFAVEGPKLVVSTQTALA
Chain of Concanavalin-A (Canavalia ensiformis) (P02866 whole entry, looked up): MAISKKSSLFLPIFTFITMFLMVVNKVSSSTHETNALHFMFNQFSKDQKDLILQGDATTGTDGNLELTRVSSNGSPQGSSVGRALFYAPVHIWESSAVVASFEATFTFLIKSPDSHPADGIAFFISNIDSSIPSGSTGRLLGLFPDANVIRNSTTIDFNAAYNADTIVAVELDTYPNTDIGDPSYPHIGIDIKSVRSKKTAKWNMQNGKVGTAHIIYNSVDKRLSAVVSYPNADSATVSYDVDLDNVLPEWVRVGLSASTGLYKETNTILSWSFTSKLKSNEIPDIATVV

As to `CS(=O)(=O)CCOC(=O)C1=CC(c2ccc(CO)cc2)=CC(C2CC2)N(Cc2cc3c(cc2Br)OCO3)C=C1C(=O)OCCS(C)(=O)=O` (stereo not given), the composite z-score with Albumin (Bos taurus) is 0.381; in experiment [2], 0.143; in experiment [3], -0.0902; in [4] it was 0.618; in experiment [5], 2.29; in [6], 0.487. Besides, the values for the composite z-score (with Sam68 (KHDRBS1); in [7]; in [8]) were 1.3, 0.37 and 0.927, respectively. In addition, the composite Z-score in [1] is -0.0662 (inactive).
Consider `CCOC(=O)C[C@H]1[C@H](OC(=O)c2ccccc2-c2ccccc2)[C@@H](NC(=O)c2ccc3ccccc3c2)c2cc(OCCCO)ccc2N1C(=O)c1ccc2ccccc2n1`, for which the composite z-score in the experiment with Albumin (Bos taurus) is 0.43; in experiment [2] it was 0.172; in [3], -0.14; in experiment [4], 0.124; in [5], 0.806; in experiment [6], -0.106. In addition, the composite z-score in the experiment on Sam68 (KHDRBS1) was 0.744; in [7] it was -0.0077; in experiment [8] it was 0.406. In addition, the composite Z-score in [1] is -0.666 (inactive).
As to `O=C1O[C@@H](c2ccccc2)[C@@H](c2ccccc2)N2[C@@H](c3ccc(OCCO)cc3)[C@]3(C(=O)Nc4ccccc43)[C@@H](C(=O)Nc3nc4ccccc4s3)[C@H]12`, the composite z-score with Albumin (Bos taurus) is 0.915; in [2] it was 0.372; in [3], -0.0028; in experiment [4] it was 0.593; in [5], 2.45; in experiment [6] it was 0.262. In addition, the composite z-score in the experiment on Sam68 (KHDRBS1) amounted to 1.3; in [7] it was 0.477; in experiment [8], 1.11. In addition, in experiment [1], the composite Z-score is 0.755 (inactive).
Regarding `CCOc1cc(C(O)C2C=CC3C(=O)N(c4ccccc4)C(=O)C3N2Nc2ccc([N+](=O)[O-])cc2)ccc1O` (stereo not given), the composite z-score in the experiment with Albumin (Bos taurus) is 0.839; in experiment [2] it was 0.0488; in experiment [3] it was -0.0666; in experiment [4], 0.865; in experiment [5], 1.78; in [6], 0.502. In addition, the composite z-score with Sam68 (KHDRBS1) was 0.874; in experiment [7], -0.136; in experiment [8], 0.548. Also, the composite Z-score in [1] is -0.014 (inactive).
In the case of `CCOC(=O)C[C@H]1[C@H](OC(=O)c2ccccc2-c2ccccc2)[C@@H](NC(=O)Cc2ccc(OC)cc2)c2cc(OCCCO)ccc2N1C(=O)c1ccccc1`, the composite z-score in the experiment with Albumin (Bos taurus) is 0.176; in experiment [2] it was -0.113; in experiment [3] it was -0.155; in experiment [4] it was -0.0951; in [5], 0.157; in [6], -0.0152. Moreover, the composite z-score with Sam68 (KHDRBS1) was -0.0445; in experiment [7] it was 0.0492; in experiment [8], -0.393. The composite Z-score in [1] was 0.0843 (inactive).
`CC(C)N1C(=O)C[C@@](C(=O)NCc2ccccc2)(c2ccc([N+](=O)[O-])cc2)[C@H]1c1ccc(CO)cc1`: the composite z-score with Albumin (Bos taurus) was 0.467; in experiment [2] it was -0.186; in experiment [3], -0.0617; in experiment [4] it was 0.702; in [5] it was 2.37; in experiment [6] it was 0.506. Moreover, the figures for the composite z-score (with Sam68 (KHDRBS1); in [7]; in experiment [8]) were 1.31, -0.791 and -0.0974, respectively. The composite Z-score in [1] was 0.0119 (inactive).
With `COCCOC(=O)N1C(=O)[C@@]2(c3cc(C#CCNC(N)=O)ccc31)[C@H](c1ccc(OCCO)cc1)N1[C@H](c3ccccc3)[C@H](c3ccccc3)OC(=O)[C@H]1[C@@H]2C(=O)N1CCc2cc(OC)c(OC)cc2C1`, the composite z-score was -1.03 in the experiment with Albumin (Bos taurus); 0.112 in experiment [2]; -0.0349 in experiment [3]; 0.22 in experiment [4]; 0.592 in [5]; 0.127 in [6]. The composite z-score in the experiment on Sam68 (KHDRBS1) amounted to 0.498; in [7] it was 0.756; in experiment [8], 0.878. For the same compound, the composite Z-score in experiment [1] is -0.0505 (inactive).
On to `CC(C)C(O)C1C=CC2C(=O)N(c3ccccc3)C(=O)C2N1Nc1ccc(C#N)cc1` (stereo not given), for which the composite z-score is 1.03 with Albumin (Bos taurus); 0.276 in experiment [2]; 0.0883 in experiment [3]; 0.842 in experiment [4]; 2.73 in experiment [5]; 0.997 in experiment [6]. Further, the composite z-score is 1.26 in the experiment on Sam68 (KHDRBS1), -0.387 in experiment [7] and 1.19 in experiment [8]. Besides, in experiment [1], the composite Z-score was 2.09 (inactive).
For `[N-]=[N+]=Nc1ccccc1C[C@]1(C(=O)NCCN2CCOCC2)N=C(c2ccc(OCCCO)cc2)O[C@H]1c1ccccc1`, the composite z-score was 0.323 in the experiment with Albumin (Bos taurus); 0.194 in experiment [2]; -0.0849 in experiment [3]; 0.597 in experiment [4]; 2.7 in experiment [5]; 0.203 in experiment [6]. Further, the composite z-score amounted to 1.3 with Sam68 (KHDRBS1), 0.497 in [7] and 0.702 in experiment [8]. Further, the composite Z-score in [1] was 0.619 (inactive).
`CCCNC(=O)[C@@H]1c2ccccc2C(=O)N(Cc2ccccc2)[C@H]1c1ccc(CO)cc1`: the composite z-score is -0.271 with Albumin (Bos taurus); 0.0631 in [2]; -0.0715 in experiment [3]; 0.202 in experiment [4]; 1.1 in [5]; -0.036 in [6]. In addition, the composite z-score with Sam68 (KHDRBS1) was 0.22; in experiment [7] it was -0.592; in [8], 1.01. The composite Z-score in experiment [1] is 0.842 (inactive).
Consider `COC(=O)[C@@]1(Cc2ccccc2)[C@H]2c3cc(C(=O)N(C)C)n(Cc4c(-c5ccccc5)noc4C)c3C[C@H]2CN1C(=O)c1ccccc1`, for which the composite z-score with Albumin (Bos taurus) is 1.01; in experiment [2] it was 0.187; in experiment [3], 0.379; in experiment [4], 0.437; in [5], 2.63; in [6], -0.157. The composite z-score with Sam68 (KHDRBS1) worked out at 0.486; in experiment [7] it was 0.28; in [8] it was 0.564. Besides, in experiment [1], the composite Z-score was -0.899 (inactive).
On to `COc1ccc(CCNC(=O)[C@@]2(Sc3ccc(C)cc3)CC(=O)N(Cc3ccccc3Cl)[C@@H]2c2ccc(CO)cc2I)cc1`, for which the composite z-score in the experiment with Albumin (Bos taurus) was 0.331; in [2] it was -0.177; in experiment [3] it was -0.0814; in experiment [4], 0.76; in [5] it was 1.71; in experiment [6], 1.18. The values for the composite z-score (with Sam68 (KHDRBS1); in [7]; in experiment [8]) were 0.361, 0.0024 and -0.233, respectively. In addition, the composite Z-score in experiment [1] was -0.0194 (inactive).
Regarding `CCCC[C@@H]1C[C@H]1[C@@H](NC(=O)c1ccc(-c2ccccc2)cc1)c1ccc(-c2ccccc2)cc1`, the composite z-score with Albumin (Bos taurus) is -0.0732; in experiment [2], -0.0072; in [3], -0.0795; in [4] it was 0.0853; in experiment [5] it was 0.468; in experiment [6], -0.113. Further, the composite z-score in the experiment on Sam68 (KHDRBS1) was 0.287; in experiment [7] it was 1.42; in experiment [8], -0.142. Besides, the composite Z-score in [1] is -0.254 (inactive).
